Measured values published in PubChem BioAssay AID463173 (ICCB-Longwood Screening Facility, Harvard Medical School, 2010).
About 4,300 (8.3%) of roughly 52,000 compounds were called active. No stated cut-off is given here; in the data, active means survival mostly below about 52% (no sharp cut-off); inactive means mostly above about 56%. What follows is part of a selection rich in actives, with near analogues and random picks from the rest.

tested on: DeltatarO mutant; test: S. aureus survival, RN4220 and DeltatarO strains – OD600, teichoic acid synthesis inhibitors, primary screen (AID 463173); conditions: S. aureus RN4220 wild type/DeltatarO growth, OD600, 18 h, stronger effect = lower value, screened at 18.75 µg/mL (by protocol)

Row | Compound | survival
1 | Oc1ccccc1-c1nnc(SCc2ccccc2)o1 | 86% (inactive)
2 | O=C(NCc1ccccc1Cl)c1ccc2c(c1)N(Cc1ccccc1)C(=O)CS2 | 101% (inactive)
3 | COc1ccc(CCNC(=O)Cn2c(=O)n(-c3cc(OC)c(OC)c(OC)c3)c(=O)c3ccccc32)cc1OC | 81% (inactive)
4 | O=C(CN1CCCN(Cc2ccccc2Cl)S1(=O)=O)NCc1ccccc1 | 94% (inactive)
5 | CCCSc1nc2sc3c(c2c(=O)n1-c1ccc(C)cc1)CCCC3 | 8% (active)
6 | Cc1ccccc1Cn1c(=O)n(CCCCC(=O)NCCc2ccccc2)c(=O)c2ccccc21 | 83% (inactive)
7 | O=c1[nH]c2ccc(S(=O)(=O)Nc3cc(Cl)ccc3O)cc2o1 | 86% (inactive)
8 | O=C(c1cc2ccccc2oc1=O)N1CCN(c2ccc(Cl)cc2)CC1 | 66% (inactive)
9 | CCOc1cccc2c1N[C@@H](c1ccc(C(=O)O)cc1)[C@H]1CC=C[C@@H]21 | 68% (inactive)
10 | COc1ccc(N2CCN(C(=O)c3nn(-c4ccc(C)cc4)c(=O)n(C)c3=O)CC2)cc1 | 71% (inactive)
11 | COc1cccc(N2CC(NC(=O)c3cccc(OC)c3OC)CC2=O)c1 (stereo not drawn) | 115% (inactive)
12 | COC(=O)c1c(NC(=O)c2cc(=O)c3ccc(C)c(C)c3o2)sc2c1CCCC2 | 84% (inactive)
13 | COc1ccc(C(=O)Nc2ccccc2)cc1S(=O)(=O)Nc1ccc(Br)cc1 | 78% (inactive)
14 | CC1=C(c2ccc(C)c(C)c2)S(=O)(=O)N=C1N1CCC(C(=O)N2CCCCC2)CC1 | 109% (inactive)
15 | Cc1ccc(-n2ncc3c(N4CCN(C)CC4)ncnc32)cc1C | 89% (inactive)
16 | O=C(NC1CCCC1)C(c1ccccc1)N(Cc1ccc2c(c1)OCO2)C(=O)c1ccco1 (stereo not drawn) | 73% (inactive)
17 | CCOc1ccc(C(=O)Nc2ccc3oc(-c4ccc(Br)cc4)nc3c2)cc1 | 68% (inactive)
18 | COc1ccc(C(=O)Nc2ccc3nc(N4CCC(C)CC4)cc(C)c3c2)cc1 | 56% (inactive)
19 | N#CC(C#N)=Cc1ccc(-c2ccc3c(c2)COC3=O)o1 | 90% (inactive)
20 | CCNC(=O)CC1C(=O)N(c2ccccc2)C(=O)N1Cc1ccc(F)cc1 (stereo not drawn) | 74% (inactive)
21 | Cc1ccc(C)c(CSc2nc(-c3ccccc3F)nc3c2Cc2c(CO)cnc(C)c2O3)c1 | 108% (inactive)
22 | Cc1cccc(C)c1NC(=O)c1nc(S(C)(=O)=O)ncc1N(Cc1ccc(C(C)(C)C)cc1)Cc1ccco1 | 49% (inactive)

Row | Compound | survival
23 | Cc1ccc(CO)cc1Nc1ncnc2onc(-c3ccc(F)cc3)c12 | 46% (active)
24 | N#C/C(=C\c1ccc(OCc2ccc(Cl)cc2Cl)cc1)c1nc2ccccc2[nH]1 | 103% (inactive)
25 | CC(=O)c1ccc(NC(=O)CSc2nc(=O)n(Cc3ccccn3)c3c2CCC3)cc1 | 67% (inactive)
26 | O=C(Nc1ccc2nc(SCC(=O)N3CCOCC3)sc2c1)c1ccc(Cl)cc1 | 68% (inactive)
27 | Cc1cccc(N2CCN(C(=O)c3cnn(-c4ccc(F)cc4F)c3C3CCN(C(=O)OC(C)(C)C)CC3)CC2)c1C | 82% (inactive)
28 | COC(=O)c1cc2sccc2n1Cc1ccccc1 | 35% (active)
29 | CCOC(=O)c1ccc(N2CCN(c3cccc(OC)c3)CC2)c(NC(=O)Nc2ccc(OCC)cc2)c1 | -5% (active)
30 | Cc1ccc2cc(C(c3nnnn3C3CCCC3)N3CCCc4ccccc43)c(=O)[nH]c2c1 (stereo not drawn) | 97% (inactive)
31 | Cc1cc(Nc2ccc(Cl)cc2)n2cnnc2n1 | 65% (inactive)
32 | Cc1ccc(CN2C(=O)C3(c4ccccc42)N(c2cccc(F)c2)C(=O)CS3(=O)=O)cc1 (stereo not drawn) | 75% (inactive)
33 | CCOc1ccc2nc(NCCNC(=O)NCc3ccccc3)c(C#N)cc2c1 | 98% (inactive)
34 | CCCn1c(=S)[nH]c2c1c(=O)[nH]c(=O)n2C | 66% (inactive)
35 | O=C(CCn1ccc2cc(S(=O)(=O)N3CCCC3)ccc21)NCc1cccc(Cl)c1 | 17% (active)
36 | CCOC(=O)c1ccccc1NC(=O)c1ccc2c(Cl)c3c(nc2c1)CCC3 | 96% (inactive)
37 | CCc1nn(-c2ccccc2)c2nc(-c3ccc(O)cc3)c3cc(OC)c(OC)cc3c12 | 74% (inactive)
38 | CNC(=O)c1cc(Nc2nnc(-c3ccc(O)cc3)c3ccccc23)ccc1OC | 170% (inactive)
39 | CN1CCN(C(=O)C(=O)Nc2c3c(nn2-c2cccc(Cl)c2)CSC3)CC1 | 76% (inactive)
40 | CCOC(=O)c1cnc2ccc(C(=O)OC)cc2c1Nc1ccccc1CC | -3% (active)
41 | CCN(CC)c1cc(C)c2cc(NC(=O)/C=C/c3ccccc3OC(C)C)ccc2n1 | 71% (inactive)
42 | Cc1ccc(NC(=O)Cn2ncn3c(cc4ccccc43)c2=O)c(C)c1 | 45% (active)
43 | CCOc1ccc(Nc2nc3ccccc3n3c(CC)nnc23)cc1 | 36% (active)
44 | Cc1ccc(Cl)cc1NC(=O)C1CCC(CNS(=O)(=O)c2cccc3nsnc23)CC1 (stereo not drawn) | 100% (inactive)

Row | Compound | survival
45 | CC(C)Nc1c(-c2ccccc2)nc2ccccn12 | 105% (inactive)
46 | COC(=O)c1cc2sc(C)cc2n1CC(=O)Nc1ccc(C)c(C)c1 | 64% (inactive)
47 | CCc1cccc(C)c1NC(=O)c1ccc2c(c1)CCN2S(=O)(=O)c1ccc(Cl)cc1 | 67% (inactive)
48 | COc1ccc(-c2nc(CS(=O)(=O)CC(=O)NCc3ccccc3Br)c(C)o2)cc1 | 41% (active)
49 | CCOc1ccccc1CNC(=O)c1cc2oc3ccccc3c2n1CC | 2% (active)
50 | Cc1cccc(OCCn2c(-c3ccc(Cl)cc3)nc3ccccc3c2=O)c1 | 105% (inactive)
51 | CCC(=O)N1CCc2cc(Br)cc(S(=O)(=O)CCC(=O)NCCc3ccccc3)c21 | 91% (inactive)
52 | N=c1n(CC(N)=O)c2ccccc2n1Cc1ccccc1Cl | 99% (inactive)
53 | COc1ccc(-n2c3c(cc(-c4nc(-c5ccc(Cl)cc5)cs4)c2=O)C(=O)CC(C)(C)C3)cc1 | 140% (inactive)
54 | C[n+]1ccn(CC(=O)c2ccccc2)c1 | 78% (inactive)
55 | COc1cccc(-c2nc(S(=O)(=O)c3ccc(Cl)cc3)c(NCc3ccccc3)o2)c1 | 180% (inactive)
56 | Cc1cc(Nc2cccc(Cl)c2)nc2ccc(NC(=O)Cc3ccc(Cl)cc3)cc12 | 105% (inactive)
57 | CCS(=O)(=O)N1CCc2cc(C(=O)NCc3ccccc3OC)ccc21 | 40% (active)
58 | CC(C)(C)C(=O)Cn1c(=O)n(-c2ccccc2)c(=O)c2c3c(sc21)CCC3 | 80% (inactive)
59 | Cc1ccc2c(c1)CC(C)N2S(=O)(=O)c1nnc(NC(=O)c2ccccc2F)s1 (stereo not drawn) | 9% (active)
60 | COc1cc(OC)cc(C(=O)Nc2ccc3oc(-c4cccc5c(Br)cccc45)nc3c2)c1 | 60% (inactive)
61 | COc1ccc(NC(=O)CSc2nnc(NC(=O)Nc3ccccc3)s2)cc1OC | 86% (inactive)
62 | COc1ccc(-n2cc(-c3ccc4c(c3)OCO4)n(CC(=O)Nc3cc(Cl)ccc3C)c2=O)cc1 | 73% (inactive)
63 | Cc1cccc(-c2nc(Cn3c(=O)cc(-c4ccccc4)c4c(C)nn(C)c43)c(C)o2)c1 | -5% (active)
64 | O=C(NCC(=O)N1CCCCC1)c1ccccc1 | 97% (inactive)
65 | COc1ccc(N2CCN(CCCNC(=O)c3sc4ncccc4c3-n3cccc3)CC2)cc1 | 101% (inactive)
66 | CCCOc1ccc(-c2cc(C(F)(F)F)c(C#N)c(SCCC(=O)O)n2)cc1 | 29% (active)

Row | Compound | survival
67 | O=C(Cc1ccccc1)Nc1sc2c(c1C(=O)Nc1ccc(Br)cc1)CCCC2 | 57% (active)
68 | CCC1CN(C(=O)NCc2cccc(OC)c2)c2cc(Cl)ccc2O1 (stereo not drawn) | 43% (active)
69 | Cc1nc2ccn(Cc3ccco3)c(=O)c2cc1C(=O)NCc1ccccc1 | 79% (inactive)
70 | CC1CCCN(c2nc3nonc3nc2Nc2cccc(Cl)c2)C1 (stereo not drawn) | 0% (active)
71 | Cc1cccc(C)c1-n1ncc(C(=O)NCCN2CCN(C)CC2)c1C1CCN(C(=O)OC(C)(C)C)CC1 | 8% (active)
72 | CC(NC(=O)CN(c1ccc(Cl)cc1Cl)S(=O)(=O)c1ccccc1)c1ccccc1 (stereo not drawn) | 37% (active)
73 | CCOC(=O)c1cc(-c2ccc(C)cc2)n(CCC(=O)Nc2ccc(OC)c(OC)c2)c1C | 52% (active)
74 | COc1ccc(NS(=O)(=O)c2ccc3c(c2)[C@H]2C=CC[C@H]2[C@@H](c2ccc(C(=O)O)cc2)N3)cc1 | 72% (inactive)
75 | COc1ccc(NC(=O)C(Cc2ccccc2)NS(=O)(=O)c2ccc3c(c2)CCN3C(C)=O)cc1 (stereo not drawn) | 72% (inactive)
76 | COc1ccc(CCNC(=O)c2cccc(Nc3nc4ccccc4nc3-n3nc(C)cc3C)c2)cc1OC | 91% (inactive)
77 | CCC(Oc1ccc(F)cc1)C(=O)Nc1cc(-c2ccc(C)cc2)no1 (stereo not drawn) | 54% (inactive)
78 | Cn1cc(S(=O)(=O)N2CCCC2)cc1C(=O)N1CCN(c2cccc(Cl)c2)CC1 | 73% (inactive)
79 | CCOC(=O)c1c(C)oc2ccc(OCC(N)=O)cc12 | 100% (inactive)
80 | CCOc1ccc(OCC)c(NC(=O)CN(c2ccc(C)cc2)S(=O)(=O)c2c(C)n[nH]c2C)c1 | 32% (active)
81 | NC(=O)CSc1nnnn1C1CCCCC1 | 71% (inactive)
82 | CCC(Cn1nnc2ccccc2c1=O)NC(=O)Nc1cc(OC)cc(OC)c1 (stereo not drawn) | 88% (inactive)
83 | CNC(=O)CSc1nnc(NC(=O)Nc2ccccc2)s1 | 94% (inactive)
84 | CCc1ccc(-n2nc(C)c3c(C(=O)Nc4ccc(Cl)cc4)cc(C)nc32)cc1 | 66% (inactive)
85 | CNC(=O)C1CCC(Cn2c(=O)c3sccc3n(Cc3cc(C)ccc3C)c2=O)CC1 (stereo not drawn) | 47% (active)
86 | CCOc1cc2c(cc1OCC)C(CC(=O)O)N(C(=O)Nc1ccc(Br)c(C)c1)CC2 (stereo not drawn) | 81% (inactive)
87 | CCC(=O)N1CCc2cc(S(=O)(=O)NC(CC(C)C)C(=O)NCc3cccc(OC)c3)ccc21 (stereo not drawn) | 73% (inactive)
88 | O=C(CSc1nc2c([nH]c3ccccc32)c(=O)n1-c1ccccc1)N1CCCCCC1 | 95% (inactive)
